Compound activity deposited in PubChem BioAssay by The Scripps Research Institute Molecular Screening Center.
Most compounds without a hit are left out; they make up all but 2.2% or so of the library.
OPRM1-OPRD1 inv = inverse agonist of human OPRM1-OPRD1 heterodimerization | P35372+P41143 | cell-based MOR-DOR heterodimer luminescence, inverse agonism | inhibition, % at 9.3 µM | 340,000 tested, 0.21% active | AID 504357; in the data active = inhibition above about 22%, passing the limit was not always enough;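 note: 0% = cells with DMSO and 100% = wells without cells with DMSO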
Target sequence (P35372 whole entry, looked up): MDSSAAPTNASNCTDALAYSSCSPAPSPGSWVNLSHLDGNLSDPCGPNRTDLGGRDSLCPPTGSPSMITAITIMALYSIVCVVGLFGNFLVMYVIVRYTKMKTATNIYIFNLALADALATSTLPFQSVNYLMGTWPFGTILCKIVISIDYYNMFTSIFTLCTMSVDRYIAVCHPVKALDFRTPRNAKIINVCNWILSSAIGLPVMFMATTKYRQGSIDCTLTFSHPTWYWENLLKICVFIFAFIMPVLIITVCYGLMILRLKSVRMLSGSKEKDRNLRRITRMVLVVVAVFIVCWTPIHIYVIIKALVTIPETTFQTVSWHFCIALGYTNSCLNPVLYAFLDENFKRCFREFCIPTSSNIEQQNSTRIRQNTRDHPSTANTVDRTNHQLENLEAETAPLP
Target sequence (P41143 whole entry, looked up): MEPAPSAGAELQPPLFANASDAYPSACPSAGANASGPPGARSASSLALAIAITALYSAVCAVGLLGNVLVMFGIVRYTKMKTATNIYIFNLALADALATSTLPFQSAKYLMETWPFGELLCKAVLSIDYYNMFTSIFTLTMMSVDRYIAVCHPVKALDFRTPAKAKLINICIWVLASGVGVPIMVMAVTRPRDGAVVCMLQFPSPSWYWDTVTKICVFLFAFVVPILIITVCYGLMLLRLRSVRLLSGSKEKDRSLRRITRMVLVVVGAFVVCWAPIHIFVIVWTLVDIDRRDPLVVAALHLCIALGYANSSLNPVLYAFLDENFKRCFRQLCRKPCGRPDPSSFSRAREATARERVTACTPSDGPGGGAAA
HTR5A ag ctr = counter-screen for OPRM1-OPRD1 agonists: human HTR5A agonism; activation, % at 9.3 µM; 340,000 tested, 0.61% active; HTR5A agonist assay, luminescence, cell-based; P47898; in the data active = activation mostly above about 9.5%, no sharp cut-off; inactive = mostly below about 7.6%;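 note: 0% = cells with vehicle only and 100% = reference agonist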
HTR2A ag = agonists of mouse serotonin 5-HT2A receptor (HTR2A). activation, % at 7.6 µM. CHO-K1 mHTR2A beta-arrestin complementation, luminescence; percent of 30 µM serotonin response. P35363. AID 624169. 360,000 tested, 0.66% active;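 active = activation above a run cutoff, the mean activation of all tested compounds plus 3 SD, cut at about 14% in these data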;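 note: 0% = plate median of compound wells and 100% = 30 µM serotonin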
sPLA2-III inh = Inhibits HGIII-sPLA2 liposome hydrolysis, primary screen; QFRET BODIPY PC-A2 liposome hydrolysis, fluorescence; Q9NZ20; inhibition, % at 12.2 µM; 370,000 tested, 0.56% active;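 active = inhibition above mean plus 3 SD of compounds lying within the high and low control bounds, cut at about 19% in these data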;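 note: 0% = median of test compound wells and 100% = no enzyme DMSO wells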
HTR5A inv ctr = inverse agonist of human HTR5A in OPRM1-OPRD1 counter-screen. 340,000 tested, 0.083% active. P47898. HTR5A cell line, luminescence, inverse agonism. inhibition, % at 9.3 µM; in the data active = inhibition mostly above about 23%, no sharp cut-off; inactive = mostly below about 18%;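 note: 0% = cells with DMSO and 100% = no-cell wells with DMSO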
MOR-DOR ag = OPRM1-OPRD1 heterodimerization agonism. P35372+P41143. cells, luminescence. activation, % at 9.3 µM. 340,000 tested, 0.3% active. AID 504326; in the data active = activation above about 18%;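 note: 0% = vehicle-treated cells and 100% = reference agonist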
Starred values were filed as active, the others as inactive.

What do the screens show for `O=C(OCC#CCSc1nnc(-c2cccc3ccccc23)o1)c1ccsc1`?
sPLA2-III inh: -13.5

Results for COC(=O)C1CN(Cc2ccccc2)CCS(=O)(=O)N1Cc1cn(Cc2ccccc2Br)nn1 (stereo unspecified) ?
sPLA2-III inh: -8.4

What do the screens show for `O=C1C(c2ccccc2)CN1Cc1ccccc1` (stereo unspecified)?
HTR2A ag: -6.4; sPLA2-III inh: 6.2

How did CCOC(=O)c1c(C)sc2c1N(C(=O)CCl)c1cc(Cl)ccc1S2 do in these assays?
OPRM1-OPRD1 inv: -176.6; HTR5A ag ctr: 18.9*; HTR2A ag: 1.4; sPLA2-III inh: -8.1; HTR5A inv ctr: -41.6; MOR-DOR ag: 35.6*

How did COc1cc(NC(=O)c2ccccc2)c(OC)cc1NC(=O)Cc1ccc(C)cc1 do in these assays?
OPRM1-OPRD1 inv: -16.4; HTR5A ag ctr: 9.6*; HTR2A ag: -2.0; sPLA2-III inh: -1.2; HTR5A inv ctr: -35.4; MOR-DOR ag: 3.5

How did COC(=O)[C@]12C[C@H](CC(=O)NCc3ccc(C)o3)C(=O)N(CCC3=CCCCC3)C1=C[C@H](C(C)C)O[C@@H]2C1CC1 do in these assays?
sPLA2-III inh: -8.2

What do the screens show for `COc1ccc(CC(=O)N(C)CC(=O)Nc2ccccc2C(F)(F)F)cc1S(=O)(=O)N1CCOCC1`?
OPRM1-OPRD1 inv: 8.3; HTR5A ag ctr: 5.8; HTR2A ag: -3.3; HTR5A inv ctr: -8.6; MOR-DOR ag: -1.3

Results for COc1cccc(N2CCN(CC(=O)NCc3c(F)cccc3F)CC2)c1 ?
sPLA2-III inh: 4.7

Results for O=C(CSc1nc(O)cc(=O)n1-c1ccc(Cl)c(Cl)c1)Nc1ccc(Cl)cc1Cl ?
OPRM1-OPRD1 inv: -12.3; HTR5A ag ctr: 10.4*; HTR2A ag: 2.3; sPLA2-III inh: 2.6; HTR5A inv ctr: 8.3; MOR-DOR ag: 1.8

Results for O=C(CN1CCN(Cc2ccccc2)CC1)N/N=C\c1ccccc1[N+](=O)[O-] ?
sPLA2-III inh: 3.5

What do the screens show for `Cc1cc(-c2ccccc2)nc(N/N=C/c2cccnc2)n1`?
OPRM1-OPRD1 inv: -0.1; HTR5A ag ctr: 11.0*; HTR2A ag: 6.1; sPLA2-III inh: -1.6; HTR5A inv ctr: -27.1; MOR-DOR ag: 0.0

Results for COc1cccc(C(=O)COc2ccc3ccc(=O)oc3c2)c1 ?
OPRM1-OPRD1 inv: 8.6; HTR5A ag ctr: 12.0*; HTR2A ag: 1.7; sPLA2-III inh: -7.5; HTR5A inv ctr: -33.1; MOR-DOR ag: -1.2

Results for Cc1ccccc1CS(=O)(=O)Cc1ccc(C(=O)Nc2cccc(Cl)c2F)o1 ?
sPLA2-III inh: -23.4

Results for CCOc1cc(/C=C2\C(=O)N(Cc3ccc(C)cc3)C(C)=C2C(=O)OC)ccc1O ?
OPRM1-OPRD1 inv: -9.7; HTR5A ag ctr: 16.0*; HTR2A ag: -4.6; sPLA2-III inh: -27.6; HTR5A inv ctr: -40.0; MOR-DOR ag: 2.3

How did C#CCOCCOCCOCCNc1nc(N2CCN(C(=O)[C@H]([C@@H](C)CC)n3cc(CCCCN)nn3)CC2)nc(N2CCN(C(=O)[C@H](Cc3ccc(O)cc3)n3cc(CCO)nn3)CC2)n1 do in these assays?
sPLA2-III inh: -1.8

How did Brc1ccc(-c2csc(N3CCC(c4nn[nH]n4)CC3)n2)cc1 do in these assays?
sPLA2-III inh: -29.2

Results for C/C(=N/O)c1ccccn1 ?
OPRM1-OPRD1 inv: -11.5; HTR5A ag ctr: 3.5; HTR2A ag: 4.1; sPLA2-III inh: 5.8; HTR5A inv ctr: -0.2; MOR-DOR ag: 2.3

Results for COc1ccc(Cc2nnc(SCc3c(C)noc3C)n2C2CCCCC2)cc1OC ?
OPRM1-OPRD1 inv: -6.2; HTR5A ag ctr: 12.0*; HTR2A ag: 5.3; sPLA2-III inh: -6.9; HTR5A inv ctr: -59.0; MOR-DOR ag: 1.0

How did O=C(/C=C/c1ccc(Cl)cc1)NCc1cccs1 do in these assays?
OPRM1-OPRD1 inv: -5.7; HTR5A ag ctr: 13.1*; HTR2A ag: -7.0; sPLA2-III inh: -4.9; HTR5A inv ctr: -48.5; MOR-DOR ag: 1.3

How did COc1ccc(NC(=O)CSc2nc3ccccc3c(=O)n2CCNC(C)=O)c(OC)c1 do in these assays?
OPRM1-OPRD1 inv: 23.1; HTR5A ag ctr: 7.9; HTR2A ag: -3.6; sPLA2-III inh: 7.0; HTR5A inv ctr: -6.5; MOR-DOR ag: -4.7

Results for CC1CCCC/C1=N\NS(=O)(=O)c1ccc(Br)cc1 (stereo unspecified) ?
OPRM1-OPRD1 inv: -16.7; HTR5A ag ctr: 11.5*; HTR2A ag: -3.7; sPLA2-III inh: 1.0; HTR5A inv ctr: -87.0; MOR-DOR ag: 2.8

How did CN1CCN(C(=S)SCc2nc(N)nc(Nc3ccc(F)cc3)n2)CC1 do in these assays?
OPRM1-OPRD1 inv: 2.7; HTR5A ag ctr: 10.8*; HTR2A ag: -3.3; sPLA2-III inh: 2.9; HTR5A inv ctr: -28.8; MOR-DOR ag: -0.4

Results for O=C(O)c1ccc(N/N=C/c2ccc(-c3ccccc3)cc2)cc1 ?
OPRM1-OPRD1 inv: 6.7; HTR5A ag ctr: 13.4*; HTR2A ag: -3.4; sPLA2-III inh: -36.8; HTR5A inv ctr: -10.3; MOR-DOR ag: -1.3

Results for CC(NC(=O)c1ccc(F)cc1)c1ccccc1 (stereo unspecified) ?
OPRM1-OPRD1 inv: 8.3; HTR5A ag ctr: 10.0*; HTR2A ag: 1.5; sPLA2-III inh: 9.0; HTR5A inv ctr: -9.1; MOR-DOR ag: -1.5

How did Cc1c(NC(=O)c2ccc3c(c2)C(=O)N(CC2CCCO2)C3=O)cccc1C(=O)O (stereo unspecified) do in these assays?
OPRM1-OPRD1 inv: 2.8; HTR5A ag ctr: 10.4*; HTR2A ag: 2.5; sPLA2-III inh: 1.2; HTR5A inv ctr: -10.1; MOR-DOR ag: -0.5

What do the screens show for `CC(C)n1c(N2CCN(C(=O)NCc3ccccc3)CC2)nc2ccccc21`?
OPRM1-OPRD1 inv: 8.9; HTR5A ag ctr: 10.4*; HTR2A ag: -2.2; sPLA2-III inh: 6.2; HTR5A inv ctr: -34.0; MOR-DOR ag: -1.6

How did C#CC(=O)N(c1ccc(OC)cc1OC)C(C(=O)NC1CCCC1)c1cccs1 (stereo unspecified) do in these assays?
OPRM1-OPRD1 inv: -274.2; HTR5A ag ctr: 43.3*; HTR2A ag: -5.3; sPLA2-III inh: 0.5; HTR5A inv ctr: -121.4; MOR-DOR ag: 52.1*

What do the screens show for `O=C(COC(=O)C1=COCCO1)NCc1ccc(Cl)cc1`?
OPRM1-OPRD1 inv: 7.0; HTR5A ag ctr: 12.5*; HTR2A ag: 0.3; sPLA2-III inh: 0.1; HTR5A inv ctr: -35.8; MOR-DOR ag: -1.4

Results for Cc1nn(-c2ccccc2)c(C)c1NC(=O)COc1ccc2ccccc2c1 ?
OPRM1-OPRD1 inv: -8.1; HTR5A ag ctr: 10.3*; HTR2A ag: 2.7; sPLA2-III inh: -11.6; HTR5A inv ctr: -13.5; MOR-DOR ag: 1.5
